# Reference: ChEMBL document CHEMBL3988442, “University of Dundee, Small-Polar-MMV Screening Library” (2021)
# About 13,000 (27%) of roughly 48,000 compounds showed an effect of 50% or more. The list shows a part of the results.
# Tested on: Wolbachia pipientis
# Assay: Anti-Wolbachia Cell-Based Screen
# Assay type: functional
# Parameters: scale not given: in the data most compounds retested in dose-response had high values
# Conditions: 5 µM
row,Compound,Percent Effect
1,Cc1cc(CN(C)C(=O)C2CCS(=O)(=O)C2)no1 (centres undefined),3.983%
2,CC(=O)NCC(=O)N1Cc2nccn2CC(CN(C)C(C)C)C1.O=C(O)C(F)(F)F (centres undefined),-7.594%
3,CC1CN(c2ccc(CNC(=O)NCCO)cn2)CCO1 (centres undefined),-1.494%
4,CCOCCN1CCN(Cc2cccc(C(=O)N(C)C)c2)CC1,-1.534%
5,Cc1cc(C)n2c(CCCNS(=O)(=O)c3ccc(F)cc3)nnc2n1,115.4%
6,CC(C)N1CC(NC(=O)c2ccc(Cl)s2)CC1=O (centres undefined),98.39%
7,O=C(c1[nH]nc(C2CC2)c1Cl)N1CCN(C2CC2)CC1,-10.68%
8,O=C(c1cccc(O)c1)N1CCN(Cc2nnc(C3CCC3)o2)CC1,6.828%
9,CC(CNC(=O)c1ccc(Cl)cc1I)N1CCCC1 (centres undefined),-14.44%
10,O=C(Cc1csc(N2CCNC2=O)n1)NC(c1ccccc1)C1CC1 (centres undefined),-8.956%
11,COc1cccc(CN2C[C@@H]3COC[C@]3(CNC(=O)C3CC3)C2)c1.O=C(O)C(F)(F)F,100.6%
12,CCc1nccn1C1CCCN(C(=O)c2cnn(C)c2C2CC2)C1 (centres undefined),0.8841%
13,Cc1ccc(C(=O)NS(C)(=O)=O)cc1S(C)(=O)=O,-7.611%
14,COc1ccc(NC(=O)CCC2CCCN(S(=O)(=O)C3CC3)C2)c(C)c1 (centres undefined),-10.5%
15,CCC[C@H]1CN(CCS(C)(=O)=O)C[C@@H]1NC(=O)Cn1cc(C)cn1,-15.47%
16,Cc1nnn2c1COC(CNCc1ccncc1)C2 (centres undefined),-6.146%
17,COc1cccc(-n2nnc(C(=O)N3CCCC3)c2C)c1,-5.233%
18,CCN(CC)C1CCN(c2ncnc3c2CCN(C(=O)C2CC2)C3)C1 (centres undefined),-6.613%
19,Cc1nc(C2CCN(C(=O)c3cccnc3)CC2)c2sccn12,-3.155%
20,COc1cccc2cc(CNCc3ccnc(N4CCOCC4)c3)oc12,-10.04%
21,Cc1ccccc1CN1CCCC1c1cncc(Nc2nncs2)n1 (centres undefined),132.3%
22,Cc1ccc(S(=O)(=O)Nc2cnn(C3CCOCC3)c2)cc1C,113.9%
23,CC(C)C1CN(S(=O)(=O)N2CCCC2)CCCN1Cc1ccc(F)cc1 (centres undefined),-9.548%
24,CCC1CN(CCNS(C)(=O)=O)c2ccccc2O1 (centres undefined),-11.22%
25,CC(C)Cc1ncc2c(n1)CN(c1cc(N3CCCC3)nc(N)n1)C2,-10.3%
26,Cc1cc(NC(=O)CN2CCCC2c2noc(C3CC3)n2)no1 (centres undefined),3.572%
27,CN(C(=O)OC(C)(C)C)C1CCN(C(=O)c2cc(Cl)c[nH]2)C1 (centres undefined),3.471%

row,Compound,Percent Effect
1,COCCOCC(=O)N1CCC2(CCCN(C3CCOCC3)C2=O)C1 (centres undefined),121%
2,Cc1cccc(S(=O)(=O)NC(=O)CN(C)Cc2ccccc2)c1,-8.063%
3,O=C(NCCCn1cncn1)NCC(c1ccccc1)N1CCCC1 (centres undefined),9.834%
4,CN(Cc1cccnc1)Cc1cn2c(n1)CN(C1CCOCC1)CC2,108.1%
5,CN(C)C1Cc2ccccc2N(S(=O)(=O)c2ccccc2C#N)C1 (centres undefined),-15.96%
6,O=C(c1ccco1)N1CCOCC2(C1)CN(c1ccccn1)C(=O)CO2 (centres undefined),92.62%
7,Cc1cc(C)nc(N2CCc3ccc(OC(F)F)cc3C2)n1,7.415%
8,CC(=O)N1CCN(C(=O)C2SCCc3sccc32)CC1 (centres undefined),-2.542%
9,Cc1n[nH]c2ncc(CNC3CCCN(c4ncccn4)C3)cc12.Cl (centres undefined),-16.46%
10,CCc1cc(N2CCC(n3cc(C(=O)NCC(C)C)nn3)CC2)ncn1,-7.159%
11,Cc1noc(CN2CCN(CC(C)O)CC2)n1 (centres undefined),16.1%
12,O=C(c1ccc(-n2cccn2)nc1)N1CCC(Nc2cccnn2)CC1,-1.733%
13,Cn1cc(CN2C[C@@H](F)[C@@H](OCc3nc4cnccc4[nH]3)C2)cn1,-2.303%
14,Cc1ccc(NC2CCN(C(=O)CCOCC(F)(F)F)CC2)nn1,69.22%
15,O=C1CC[C@H](C(=O)N(CCc2ccccc2)C2CCOC2)N1 (some centres undefined),-17.91%
16,CC1COc2ccccc2N1C(=O)CCc1cscn1 (centres undefined),-5.764%
17,CCc1ccc(C2CCCCCN2C(=O)CNC(=O)NC2CC2)o1 (centres undefined),-27.64%
18,Cl.Cn1cc(C(=O)NCc2cncc3c2CCN(S(C)(=O)=O)C3)cn1,98.76%
19,Cn1c(CN2CCCCC2)cc(=O)c(O)c1CN1CCCCC1,95.65%
20,COc1ccc(/C=C/CN2CCCC3(C2)CN(C)C(=O)O3)cc1 (centres undefined),-36.85%
21,CSCCC1c2nc[nH]c2CCN1Cc1[nH]c2ccc(F)cc2c1C (centres undefined),8.699%
22,CC(C)(C)C(=O)CN1CCc2ccccc2NCCC1=O,91.03%
23,CN1C[C@@H](O)[C@]2(CCN(C(=O)OCc3ccccc3)C2)S1(=O)=O,96.78%
24,CCN1CCCC1CNCc1cc2ccccc2[nH]c1=O (centres undefined),105.7%
25,Cc1ccc(C(=O)O)cc1S(=O)(=O)N(C)c1cccc(C#N)c1,8.363%
26,COc1ccnc(N2CCN(C(=O)Cc3ccn(C(C)C)n3)CC2)n1,115.4%
27,O=C(O)C(F)(F)F.O=C(c1cscn1)N1CC[C@@H]2[C@@H]1CCN2C1CCOC1 (some centres undefined),99.27%
